From publication PMC13494018

B1: d8r1_design_ppi_414_dldesign_0_cycle0_af2pred (protein)
chain: MEEELKKIKELGKKAAKLAEEEGEEGFKKAIAELEKAAAEAAKGEKAKELQKLVGQGIIDVGKAAYKKEEKKEEELAK
B2: d8r1_design_ppi_991_dldesign_0_cycle0_af2pred (protein)
chain: AAAALTAAVAASIKGLAELARKAIDDKSVVKAAANAAKSAAALDKALGKEMSKKLEEAAKKSPEEAVKTIEEVAAKVAAAAAA
B3: d8r1_design_ppi_41_dldesign_0_cycle1_af2pred (protein)
chain: RGEEILKKAKEAATRALQLASKDPSLLPLALKALALASEAGYAIAHEGVEKGEELAEKAEKLTEEIEKLAE
B4: d8r1_design_ppi_988_dldesign_0_cycle1_af2pred (protein)
chain: SEAAMAAAIAAAHAAAQAVVAADPAAAPFARALMSYAMLAVSDPAAGLAGLAAVAEAAAAAGAAAMAAVAAATRAALAAAHA
B5: d8r1_design_ppi_306_dldesign_0_cycle0_af2pred (protein)
chain: DAARRAKAEALLKQAKEDFKKFAEQAKKEGPSVLKALKNINESVAEHLKKLDPELGEELKKYGEELIKKAEE
B6: d8r1_design_ppi_371_dldesign_0_cycle0_af2pred (protein)
chain: SAEKAALLAQGKAYFATAKAAAAAAIKLKEAGGSEKTVQALIEQAKAAGEKATALFEAYDPELGKKVKEEVDALLAAAKA
B7: d8r1_design_ppi_569_dldesign_0_cycle0_af2pred (protein)
chain: EPSPRVQALLHVGRAAATLIAASGTEAGRAAAAELARLAFEAAASSPEEGQKLLEEALARADEVAAGLPADAAAAVRAHLEAALAAMK
B8: d8r1_design_ppi_429_dldesign_0_cycle0_af2pred (protein)
chain: AAAARAAAAAEGAIAAAKLAGESGNLEALKAFVEAAHAAAAKADPATAAALKAKADATLEAAKKAFKEKEEA
B9: d8r1_design_ppi_302_dldesign_0_cycle1_af2pred (protein)
chain: DEEEGKKSALKAAETARRLAEEAAKQAKEKAADPALAKKYVAKAKAYAKAAEDIAKGFPDNAEIKAAAKEAKKAAQQAKEALKA
B10: d8r1_design_ppi_1325_dldesign_0_cycle0_af2pred (protein)
chain: SSGKEKAAEYRAKADALAAQESPETQAQLRALAERVLKAAEEGVEALAKAAAEAAAFGAATSPTAQAAAREAIAAGVAL
B11: d8r1_design_ppi_1316_dldesign_0_cycle1_af2pred (protein)
chain: SAVAKAAAAAAAAAKKALASHPAIGAAVARSIELGKLEEAAAFATAAAKALIGEEAGEALGKELDKLVAAAKAAA
B12: d8r1_design_ppi_955_dldesign_0_cycle0_af2pred (protein)
chain: LYAELAARVRAIMAAAGMSPREADTVAAFALAAAADPELEEAMREKMRKAAGPEFEPAVEEAIALAREAAAAL
B13: d8r1_design_ppi_1206_dldesign_0_cycle1_af2pred (protein)
chain: SPAAQWAALDADLKQARELAKKAKEVGNEEEAKKVEAALKKAEAAAAAARADPSLYHEARRAVGEAQVEALKVISKG
B14: d8r1_design_ppi_863_dldesign_0_cycle0_af2pred (protein)
chain: SRAERLIEEAERLAKEAKEAAKRVADSPVAPRAKALADATEAFAKGLKAAAAAGGSMEDQEALLRAARNTAEAAKILAEEAEAARAA
B15: d8r1_design_ppi_149_dldesign_0_cycle0_af2pred (protein)
chain: DEAAEIFAKALDEMDKKVKEAKEEVKKALEEGEKKDPEEAKKKAKEIIEKAIKELKEIAEKAAKKVPKLGPAAKATAEATAKVLK
B16: d8r1_design_ppi_699_dldesign_0_cycle0_af2pred (protein)
chain: AAVAAAAAAGKAAIEKIEKAAKEAEKINKESGKALKSLAEQAKKLLAEGIANPATRDAKLAGVNNIAAGAETLAKALKEEKA
B17: d8r1_design_ppi_480_dldesign_0_cycle1_af2pred (protein)
chain: SAAAATEAKAKAWAAEIIAAAKADPAAAAALATEVVATASEEEIRTLLNILAQQAFKSPDGLTALTAVSAAVAARYA
B18: d8r1_design_ppi_655_dldesign_0_cycle1_af2pred (protein)
chain: DDNKAAANAAKTGGNSSNERAKKLLAAGIASGDKALIAQAATLFANAATLYAFANAKTGPEYQANVDAAKANQAAANAALA
B19: d8r1_design_ppi_1220_dldesign_0_cycle1_af2pred (protein)
chain: AEERAEELAKEAFKLLSEAAKAAATATTEEQVKKGEELAEKAKKLAEELLKEDPSKKGLSEGIKRAAEKVKKAAEEKKKEL

target: PDL1, Q9NZQ7
Sequence (Q9NZQ7 whole entry): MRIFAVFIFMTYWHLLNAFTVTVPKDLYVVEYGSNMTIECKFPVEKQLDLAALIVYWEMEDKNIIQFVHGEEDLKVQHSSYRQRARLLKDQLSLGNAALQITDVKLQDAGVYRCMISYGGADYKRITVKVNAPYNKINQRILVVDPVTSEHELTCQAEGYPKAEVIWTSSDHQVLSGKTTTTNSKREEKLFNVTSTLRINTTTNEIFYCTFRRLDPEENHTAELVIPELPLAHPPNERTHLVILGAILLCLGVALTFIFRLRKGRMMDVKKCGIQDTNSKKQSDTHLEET

Binding in a display sort, inactive:
B1 not found, B2 not found, B3 not found, B4 not found, B5 not found, B6 not found, B7 not found, B8 not found, B9 not found, B10 not found, B11 not found, B12 not found, B13 not found, B14 not found, B15 not found, B16 not found, B17 not found, B18 not found, B19 not found
